In PubChem BioAssay:
Activity calls are given as the source filed them.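 Rule for the calls, unless noted: active = inhibition above 20% together with a positive visual image hit; inconclusive = visual image hit but inhibition not above 20%; inactive = no visual image hit.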

Assays:
[1] = inhibitors of TNFa-induced NFkB p65 translocation, primary screen, imaging, HUVEC, MLSMR starter and 10KST1 sets (AID 438); details: HUVEC TNFa-induced p65 nuclear translocation; cell count: measured here: nuclei count (cytotoxicity indicator), at 2.08 µM; inhibition: at 2 µM, stronger effect = higher value, 0% TNFa-plus-vehicle, 100% no-TNFa wells;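 note: compound added about 3h40 before a 20 min TNFalpha stimulation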;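 for inhibition: signal is the nuclear over cytoplasmic p65 intensity ratio per well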
[2] = inhibitors of mutant huntingtin aggregation, primary screen, imaging, exon1htt(103Q)mCFP cells, high-content imaging (AID 483;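 active = visual image review flags a hit and inhibition of aggregation exceeds 20%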;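 note: compound exposure lasted 3 days before fixation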;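 for nuclei count: percent of the per-plate median nuclei count of sample wells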); details: exon1htt(103Q)mCFP cell line, aggregate imaging, at 2 µM; inhibition of aggregation: stronger effect = higher value; nuclei count: measured here: cell count, toxicity
[3] = inhibitors of E-selectin induction by TNFa, primary screen, imaging, HUVEC, immunofluorescence, MLSMR starter and 10KST1 sets (AID 487;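 active = visually confirmed hit in the image check and inhibition above 20%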;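 for inhibition: signal is fraction of cell area covered by stained E-selectin grains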;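 for nuclei count: 100% = median nuclei count of all wells on the same plate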); details: HUVEC TNFalpha-induced E-selectin immunofluorescence imaging, at 2 µM; inhibition: stronger effect = higher value; nuclei count: measured here: cell number, toxicity
[4] = biological target: Voltage-gated potassium channel subunit beta-2 (Rattus norvegicus) (UniProt P62483); experiment: KvBeta enzyme negative modulators, primary screen, biochemical, NADPH fluorescence (AID 622;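 active = fluorescence slope higher than the sample average by over 3 SD, cut at about -0.22 in these data, passing the limit was not always enough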;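 note: slope of raw intensity against log time taken from 70 to 1610 s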); details: recombinant KvBeta, 4-cyanobenzaldehyde reduction, at 10 µM, stronger effect = higher value
[5] = biological target: Voltage-gated potassium channel subunit beta-2 (Rattus norvegicus) (UniProt P62483); experiment: KvBeta positive modulators, primary screen, biochemical, NADPH fluorescence (AID 623;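 active = NADPH fluorescence slope more negative than the mean of all samples by about 3 SD, 99.7% confidence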;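 note: fluorescence intensity change per second fitted from 20 to 320 s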); details: Recombinant KvBeta, NADPH fluorescence decrease slope, 10 min; at 10 µM; stronger effect = lower value
[6] = biological target: Alpha-2C adrenergic receptor (Homo sapiens) (UniProt P18825); experiment: modulators of alpha2C/GIRK thallium flux, primary screen, cell-based, HEK293 alpha2C/GIRK1/2 (AID 624;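 active = fluorescence slope after compound addition differing from the mean of all screened samples at 99.7% confidence, in either direction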;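 note: slope of fluorescence ratio to pre-addition baseline per second over 15 to 24 s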); details: thallium flux BTC fluorescence, at 10 µM, actives lie on both sides
[7] = inhibitors of Sendai virus-induced IRF3 signaling, primary screen, TLR/RLR signaling modifier project, cell-based, Sendai virus stimulus, luciferase, 10K MLSCN set (AID 602276;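 active = inhibition at or above 50% at 10 µM; inactive = inhibition below 50%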;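 note: firefly luciferase from ISG56 promoter only with Renilla not read in this screen; 0% = Sendai virus plus DMSO and 100% = medium plus DMSO without virus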); details: HEK293 RL24 IRF3 luciferase reporter, at 10 µM, stronger effect = higher value
[8] = inhibitors of poly I:C-induced TLR3 signaling, primary screen, cell-based, poly I:C stimulus, luciferase, 10K MLSCN set (AID 602277;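 active = inhibition of the reporter signal at or above 50%; inactive = inhibition below 50%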); details: HEK293-TLR3 RL24 IRF3 luciferase reporter, at 10 µM, stronger effect = higher value

Sequence of Voltage-gated potassium channel subunit beta-2 (Rattus norvegicus) (P62483 whole entry, looked up): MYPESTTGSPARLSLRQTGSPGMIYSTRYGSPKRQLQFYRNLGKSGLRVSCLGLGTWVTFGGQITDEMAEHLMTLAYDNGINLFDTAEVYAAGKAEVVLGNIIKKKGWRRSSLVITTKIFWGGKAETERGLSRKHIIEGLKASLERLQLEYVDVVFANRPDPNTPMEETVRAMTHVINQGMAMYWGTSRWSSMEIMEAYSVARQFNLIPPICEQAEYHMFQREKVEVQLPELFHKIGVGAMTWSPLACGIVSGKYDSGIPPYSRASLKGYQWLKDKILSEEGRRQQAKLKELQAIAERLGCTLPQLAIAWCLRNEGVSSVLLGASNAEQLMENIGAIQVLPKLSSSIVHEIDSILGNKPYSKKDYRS
Sequence of Alpha-2C adrenergic receptor (Homo sapiens) (P18825 whole entry, looked up): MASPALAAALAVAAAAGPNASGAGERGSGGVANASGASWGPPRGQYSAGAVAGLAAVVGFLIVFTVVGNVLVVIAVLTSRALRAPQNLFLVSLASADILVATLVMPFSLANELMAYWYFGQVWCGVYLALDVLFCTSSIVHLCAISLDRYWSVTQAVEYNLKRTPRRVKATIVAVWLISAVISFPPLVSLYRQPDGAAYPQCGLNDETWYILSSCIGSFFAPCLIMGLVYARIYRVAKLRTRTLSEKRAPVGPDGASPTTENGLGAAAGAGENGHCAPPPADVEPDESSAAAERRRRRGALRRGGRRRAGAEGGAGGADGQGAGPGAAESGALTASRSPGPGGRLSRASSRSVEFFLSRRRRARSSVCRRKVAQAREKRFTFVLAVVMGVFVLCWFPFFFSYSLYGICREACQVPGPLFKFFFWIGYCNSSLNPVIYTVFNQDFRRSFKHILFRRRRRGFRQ

SMILES | cell count [1] | inhibition [1] | inhibition of aggregation [2] | nuclei count [2] [%] | inhibition [3] | nuclei count [3] [%] | fluorescence slope [4] | NADPH fluorescence slope [5] | slope [6] | inhibition [7] | inhibition [8]
c1ccc(Cn2nnnc2CN2CCN(c3ncccn3)CC2)cc1 | 717 | -8.1% (inactive) | -12.8% (inactive) | 114 | -11.1% (inactive) | 130 | -0.585 (inactive) | -4.5e-05 (inactive) | 0.0043 (inactive) | 11.4% (inactive) | 20.1% (inactive)
CCCOc1cccc(C(=O)Nc2cc(NC(=O)c3ccco3)ccc2OC)c1 | 436 | 3.8% (inactive) | 2.3% (inactive) | 101 | 8.3% (inactive) | 105 | -0.278 (inactive) | -2.4e-05 (inactive) | 0.00685 (inactive) | 2.93% (inactive) | -15% (inactive)
COC(=O)c1cc(OC)c(OC)cc1NC(=O)c1ccc(Br)o1 | 296 | -7.2% (inactive) | -7.5% (inactive) | 95.4 | -91.3% (inactive) | 103 | -0.312 (inactive) | -4.6e-05 (inactive) | 0.00764 (inactive) | 2.63% (inactive) | -5.12% (inactive)
CCc1nnc(NC(=O)COC(=O)CN2C(=O)c3ccccc3C2=O)s1 | 375 | 4.7% (inactive) | 7.1% (inactive) | 91.2 | 4.5% (inactive) | 84.7 | -0.53 (inactive) | -4.4e-05 (inactive) | 0.00636 (inactive) | -1.09% (inactive) | 12.5% (inactive)
CCCc1ccc(S(=O)(=O)NCCc2ccncc2)cc1 | 352 | -15.7% (inactive) | -25.5% (inactive) | 109 | -94.2% (inactive) | 121 | -0.585 (inactive) | -2.4e-05 (inactive) | 0.00524 (inactive) | -3.61% (inactive) | -11.2% (inactive)
Cn1nnnc1SCC(=O)Nc1ccccc1-c1ccccc1 | 484 | -8.7% (inactive) | 14.7% (inactive) | 87.9 | -80.2% (inactive) | 114 | -0.302 (inactive) | -1.3e-05 (inactive) | 0.00645 (inactive) | 6.85% (inactive) | -4.74% (inactive)
CCCc1cc(C(=O)Nc2ccccc2SC)no1 | 849 | 5.8% (inactive) | -12.6% (inactive) | 108 | -35.7% (inactive) | 121 | -0.597 (inactive) | -2.4e-05 (inactive) | 0.00474 (inactive) | -22% (inactive) | -51.6% (inactive)
Cc1cc(Nc2ccccc2)n(-c2ccccc2)n1 | 329 | -3.3% (inactive) | 27.4% (inactive) | 114 | -44.7% (inactive) | 128 | -0.499 (inactive) | -2.4e-05 (inactive) | 0.00371 (inactive) | -15% (inactive) | -36.8% (inactive)
CC(C)C(NC(=O)OCc1ccccc1)C(=O)OCC(=O)NCc1ccco1 (stereo not drawn) | 511 | -2.9% (inactive) | -14.8% (inactive) | 114 | 7.4% (inactive) | 119 | -0.366 (inactive) | 2.2e-05 (inactive) | 0.00253 (inactive) | 0.314% (inactive) | 5.27% (inactive)
Cc1ccc(-c2noc(CCC(=O)NC3CCCc4ccccc43)n2)cc1 (stereo not drawn) | 377 | -2% (inactive) | 5.2% (inactive) | 108 | -27.6% (inactive) | 85.8 | -0.411 (inactive) | -3.2e-05 (inactive) | 0.00255 (inactive) | 19.1% (inactive) | 18.8% (inactive)
CCn1c(SCC(=O)c2ccc(F)cc2)nnc1-c1ccoc1C | 423 | -19.4% (inactive) | -1.3% (inactive) | 78 | -50.4% (inactive) | 103 | -0.607 (inactive) | 1.4e-05 (inactive) | 0.00696 (inactive) | 6.99% (inactive) | 11.7% (inactive)
COc1ccc(-c2cc3n(n2)CCc2nc4ccccc4n2-3)cc1 | 415 | -32.3% (inactive) | 30.7% (inactive) | 123 | 37% (inactive) | 127 | -0.433 (inactive) | -1.6e-05 (inactive) | 0.00599 (inactive) | 12.2% (inactive) | -17.1% (inactive)
CCCCOCCCNC(=O)c1cccs1 | 471 | 4.5% (inactive) | -4.3% (inactive) | 103 | -392% (inactive) | 139 | -0.443 (inactive) | -2.3e-05 (inactive) | 0.00349 (inactive) | 5.11% (inactive) | 25.1% (inactive)
CCOC(=O)c1sc2nc(N3CCCC3)c3c(c2c1N)CC(C)(C)OC3 | 410 | 2.7% (inactive) | -0.3% (inactive) | 105 | -22.4% (inactive) | 103 | -0.302 (inactive) | -1.6e-05 (inactive) | 0.0041 (inactive) | -5.95% (inactive) | 2.54% (inactive)
COCCn1c(SCc2csc(-c3ccccc3)n2)nc2ccccc21 | 639 | 7.2% (inactive) | -4% (inactive) | 97.2 | -24.6% (inactive) | 96.8 | -0.456 (inactive) | 7.6e-05 (inactive) | 0.00574 (inactive) | 1.52% (inactive) | -1.01% (inactive)
O=C(NC1CCCCC1)c1cc2nc(-c3ccco3)cc(C(F)(F)F)n2n1 | 455 | -5.7% (inactive) | 12.4% (inactive) | 92.7 | -46% (inactive) | 156 | -0.218 (inactive) | -5.6e-05 (inactive) | 0.00549 (inactive) | 10.5% (inactive) | 10.6% (inactive)
COc1ccc(Oc2nc(Oc3ccc(OC)cc3)nc(Oc3ccc(OC)cc3)n2)cc1 | 320 | -5.1% (inactive) | -10.7% (inactive) | 109 | -4.6% (inactive) | 106 | -0.536 (inactive) | -1.9e-06 (inactive) | 0.00755 (inactive) | 3.19% (inactive) | 11.5% (inactive)
COc1ccccc1C(=O)N1CCN=C1SCc1cccnc1 | 266 | -0.3% (inactive) | -22.1% (inactive) | 103 | 0.7% (inactive) | 97.2 | -0.595 (inactive) | -3.9e-05 (inactive) | 0.00599 (inactive) | -7.45% (inactive) | 6.88% (inactive)
CCN1CCN(c2nc3c(c(=O)[nH]c(=O)n3C)n2CCSc2nc3ccccc3s2)CC1 | 638 | -11.8% (inactive) | -2.9% (inactive) | 111 | -45.2% (inactive) | 113 | -0.431 (inactive) | -2.8e-05 (inactive) | 0.00469 (inactive) | 12.2% (inactive) | 23.6% (inactive)
O=C(CCCn1c(=O)c2sccc2n(Cc2cc(=O)n3ccccc3n2)c1=O)NCc1ccco1 | 729 | -2.9% (inactive) | -3.9% (inactive) | 106 | -67.8% (inactive) | 116 | -0.575 (inactive) | 3.3e-07 (inactive) | 0.0069 (inactive) | -12.7% (inactive) | -8.56% (inactive)
CCOC(=O)N1CCC(c2cc(=O)n3[nH]c(C)c(-c4ccc(F)cc4)c3n2)CC1 | 743 | -13.4% (inactive) | -25.8% (inactive) | 120 | -82.2% (inactive) | 119 | -0.589 (inactive) | 1.5e-07 (inactive) | 0.00863 (inactive) | 11.5% (inactive) | 31% (inactive)
O=C(CCNS(=O)(=O)c1cccc2nsnc12)NCc1cccs1 | 623 | -21% (inactive) | -17.4% (inactive) | 101 | -34.5% (inactive) | 118 | -0.508 (inactive) | -0.000109 (inactive) | 0.00523 (inactive) | 17.1% (inactive) | 19% (inactive)
CCN(CC)CCn1c(OC)cc(=O)[nH]c1=O | 411 | 5.3% (inactive) | -27.5% (inactive) | 108 | -137% (inactive) | 114 | -0.503 (inactive) | 1.6e-06 (inactive) | 0.00433 (inactive) | 10.7% (inactive) | 18.4% (inactive)
COc1ccc(CNC(=O)c2cnc3n(c2=O)CCS3)cc1 | 591 | -6.4% (inactive) | 15.6% (inactive) | 97.2 | 15.6% (inactive) | 95.7 | -0.369 (inactive) | 4e-05 (inactive) | 0.00542 (inactive) | 10.9% (inactive) | 29.1% (inactive)
COc1cccc(OCc2nc3ccccc3[nH]2)c1 | 596 | -4.8% (inactive) | 3.2% (inactive) | 102 | -75.3% (inactive) | 114 | -0.57 (inactive) | -9.8e-06 (inactive) | 0.0079 (inactive) | -67.8% (inactive) | -190% (inactive)
CC(C)CNC(=O)C1CC(=O)OC12CCCCC2 (stereo not drawn) | 661 | -32.6% (inactive) | 4.3% (inactive) | 96.4 | -18.4% (inactive) | 107 | -0.594 (inactive) | -6.1e-05 (inactive) | 0.00558 (inactive) | 12.4% (inactive) | 19.6% (inactive)
COC(=O)c1c(NC(=O)CSc2nnc(-c3cccnc3)n2Cc2ccco2)sc(C)c1C | 505 | -5.5% (inactive) | 24% (inactive) | 101 | 29.5% (inactive) | 104 | -0.579 (inactive) | -2.7e-05 (inactive) | 0.00567 (inactive) | 4.42% (inactive) | 16.1% (inactive)
CCCCOc1ccccc1C1C(C(N)=O)=C(C)Nc2nnnn21 (stereo not drawn) | 279 | -4.7% (inactive) | 0.7% (inactive) | 88.7 | -56% (inactive) | 97.9 | -0.459 (inactive) | 2.7e-05 (inactive) | 0.0066 (inactive) | 17.4% (inactive) | 27.7% (inactive)
